Screening results (PubChem BioAssay)
In the library only some 2.5% were active in any assay of this set; here they are far more common.
PKA-R1A activ: activators of PKA-R1A holoenzyme, primary screen, biochemical, fluorescence polarization, Cy5-IP20, bovine R1A, mouse PKAc; cAMP-dependent protein kinase type I-alpha regulatory subunit (Bos taurus) + …; PKA-R1A dissociation; scaled: DMSO 0%, 113 µM cGMP 100%; activation, % at 11.4 µM; 340,000 tested, 0.083% active; AID 504707, 2011;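 active means percent activation above the mean of all tested compounds plus 3 SD, cut at about 19% in these data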;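 further: higher means more PKAc released from R1A so a rise in polarization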
ANO1 block: TMEM16A chloride channel inhibitors, primary screen, cell-based, HTS; 310,000 tested, 1.2% active; AID 588511, 2011; normalized B-score (activity score, 25-100; higher = stronger inhibition) at 10 µM; HEK293 TMEM16A/YFP iodide influx fluorescence, ionomycin;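 active means ratio plate-corrected score three or more library SD toward inhibition, starting fluorescence score within five deviations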;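 further: score derived from kinetic fluorescence span divided by baseline fluorescence per well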
PKA-R2B activ: activators of PKA-R2B holoenzyme, primary screen, biochemical, fluorescence polarization, Cy5-IP20, human; PKA-R2B holoenzyme dissociation; R2B truncated from residue 108, S112A mutant; 0% DMSO only, 100% 113 µM cGMP; activation, % at 11.4 µM; 340,000 tested, 0.079% active; AID 504700, 2011;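 active means activation above a cutoff set at the mean over all compounds plus 3 SD, cut at about 18% in these data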;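 further: higher means more holoenzyme dissociation and a rise in polarization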
Target sequence (P31323 whole entry, looked up, other chains not shown, the tested form may be a part): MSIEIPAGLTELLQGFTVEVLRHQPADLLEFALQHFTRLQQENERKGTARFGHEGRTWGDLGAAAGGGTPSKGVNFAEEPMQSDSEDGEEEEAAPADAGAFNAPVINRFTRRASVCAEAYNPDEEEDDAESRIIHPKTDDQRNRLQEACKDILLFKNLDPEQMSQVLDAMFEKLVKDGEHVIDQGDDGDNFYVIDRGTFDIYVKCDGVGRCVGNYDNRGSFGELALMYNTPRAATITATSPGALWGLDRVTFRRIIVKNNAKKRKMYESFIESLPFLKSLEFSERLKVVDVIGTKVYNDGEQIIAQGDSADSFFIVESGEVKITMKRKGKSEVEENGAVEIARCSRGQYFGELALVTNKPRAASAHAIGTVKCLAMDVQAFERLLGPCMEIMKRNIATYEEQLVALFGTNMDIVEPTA
ANO1 activ: TMEM16A chloride channel activators or potentiators, primary screen, cell-based, HTS | Anoctamin-1 (Mus musculus), Q8BHY3 | HEK293 TMEM16A/YFP-H148Q/I152L, iodide quench fluorescence; hits give low values | B-score at 10 µM | 340,000 tested, 0.3% active | AID 623877, 2012;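 active means fluorescence-ratio B-score plate-corrected deviation score at least 3 library SD below zero, with starting fluorescence score within 5 deviations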;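 further: channel opened by trigger with iodide after compound preincubation; score built on the fluorescence ratio of max minus min over baseline; more negative score means more quench and so TMEM16A activation or potentiation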
CHT block: inhibitors of human choline transporter CHT | High affinity choline transporter 1 (Homo sapiens), Q9GZV3 | CHT-expressing cells, membrane potential dye, choline response; hits give low values | B-score at 10 µM | 310,000 tested, 0.86% active;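 active means B-score over 3 SD under the library average, and starting fluorescence ratio not unusually high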;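 further: choline stimulus applied at its EC90 after an EC20 pre-addition; B-score computed on integrated fluorescence ratio after choline addition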
CHT allo act: CHT positive allosteric modulators, primary screen, cell-based, membrane potential dye, choline EC20; High affinity choline transporter 1 (Homo sapiens), Q9GZV3; CHT-expressing cells; hits give high values; LV-AA mutant CHT in HEK293 cells; B-score at 10 µM; 310,000 tested, 0.49% active;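 active means initial fluorescence not abnormally high and integrated response B-score, plate-corrected, over 3 SD above library mean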
Numbers without * were called inactive; i = inactive; / = no result given.

SMILES	PKA-R1A activ	ANO1 block	PKA-R2B activ	ANO1 activ	CHT block	CHT allo act
Cc1cc([N+](=O)[O-])ccc1NC(=O)CSc1nncn1-c1ccccn1	9	i	-2	i	i	i
Cc1cc(OCC(=O)OCC(=O)c2ccc[nH]2)ccc1Cl	-2	/	-14	i	/	/
Cc1cc(C)c(C)c(S(=O)(=O)N(C)C2CCN(C)CC2)c1C	7	i	-2	i	i	i
Cc1nc2ccccc2n1CC(O)COc1ccc(Br)cc1 (centres undefined)	-2	25*	-8	i	i	i
O=C1CNC(=S)N1CCc1ccccc1Cl	-5	i	-9	i	-5.1*	i
Nc1cc(=O)[nH]c(SC/C=C/c2ccccc2)n1	4	i	-8	i	i	i
CCOC(=O)N1CCN(C(=S)Nc2ccc3nc(N4CCN(CC)CC4)cc(C)c3c2)CC1	-10	i	-7	i	-8.3*	i
C[C@H](NC(=O)C1(c2ccccc2)CCN(C(=O)[C@H]2CSCN2C(=O)OC(C)(C)C)CC1)C(=O)O	1	i	-2	-5.1*	i	i
COC(=O)CSc1nnc2c3c4c(sc3nc(-n3nc(C)cc3C)n12)COC(C)(C)C4	7	i	3	i	i	i
CC(OC(=O)c1ccccc1NS(=O)(=O)c1cccc(C(F)(F)F)c1)C(=O)N(C)Cc1ccccc1 (centres undefined)	-8	100*	3	i	i	i
COc1ccc(NC(=S)NNC(=S)Nc2cccc(C(F)(F)F)c2)cc1	-11	i	-2	-6.7*	i	i
Cc1csc(NC(=O)Cc2nn(C)c(=O)c3ccccc23)n1	-8	25*	2	i	i	i
O=c1c2cc(Cl)ccc2nc(-c2ccc(Cl)c(Cl)c2)n1O	-4	100*	2	i	-7*	i
CCOC(=O)c1cnc2c(C#N)c(C)nn2c1C	4	i	3	-23*	i	i
O=C(c1cn(-c2ccccc2)nc1-c1ccccc1)N1CCOCC1	-2	i	8	i	i	i
Cc1ccc(S(=O)(=O)N2[C@@H](c3cccc(Cl)c3)C(C(=O)O)=CC[C@H]2c2ccc(Cl)cc2)cc1	-3	100*	-13	i	i	i
COc1ccc(-c2nn(-c3ccccc3)cc2C(=O)N/N=C/c2ccc([N+](=O)[O-])o2)cc1	-3	i	-2	-6.9*	i	i
Cc1ccccc1C(=O)N1CCc2cc(-c3csc(NC(=O)CN4CCCC4)n3)ccc21	-6	25*	-1	i	i	i
COc1ccc(C(=O)Nc2ccccc2C(=O)NC(Cc2ccc(O)cc2)C(=O)NNC(=O)c2ccncc2)cc1 (centres undefined)	0	i	-4	i	i	i
COc1ccc(C(=O)N2CCCC(c3nc(-c4cccs4)no3)C2)cc1OC (centres undefined)	-3	i	2	/	i	i
NC(=O)NN=C1CCN2CCCc3cccc1c32	-13	/	-6	/	/	/
CCCSc1nc(N)c2c3c(sc2n1)CN(C)CC3	1	i	8	i	i	7.2*
COc1ccc(OC)c(NC(=O)CCN2CCN(c3ccccc3F)CC2)c1	1	i	-2	i	i	i
COc1cccc(-c2nc(-c3ccccc3)c(-c3ccccc3)[nH]2)c1OCC(=O)O	-4	i	1	i	-6.6*	i
CC[C@]1(C(=O)OC)[C@H]2C(=O)N(Cc3ccccc3)C(=O)[C@H]2[C@H]2CN=C(SCC3CC3)N21	-6	/	-7	/	/	/
SMILES	PKA-R1A activ	ANO1 block	PKA-R2B activ	ANO1 activ	CHT block	CHT allo act
CC(C)(C)c1ccc(N/N=C(\C#N)S(=O)(=O)C(C)(C)C)cc1	0	i	-6	i	i	i
COC(=O)[C@@]1(Cc2ccccc2)[C@H]2C(=O)N(C)C(=O)[C@H]2[C@H]2CN=C(SCc3ccc(C)cc3)N21	-4	/	2	/	/	/
N=c1c2c3c(sc2ncn1Cc1ccccc1)CCCC3	-7	i	0	i	i	i
CCN=C(NCC)SC1CC(=O)N(c2cccc(OCC)c2)C1=O (centres undefined)	-6	i	4	-9.4*	i	i
CC(C)(C)c1ccc(OCC(=O)NNC(=S)NC(=O)c2ccco2)c(Br)c1	-3	25*	6	-9*	i	i
COc1ccc(OCc2cccc(C(=O)NN)c2)cc1	-8	i	-5	i	i	i
CN(NS(=O)(=O)c1ccc(Cl)cc1)c1nc(C(F)(F)F)nc2ccccc12	-6	100*	-13	i	i	i
CCn1c(SCC(=O)Nc2nccs2)nnc1-c1cc2cccc(OC)c2o1	-1	/	-2	i	/	/
CCOc1ccc(NS(=O)(=O)c2cc(OC)ccc2OC)cc1	-19	i	-2	i	i	i
COC(=O)C(=C/C=C/N1CCOCC1)C(=O)OC	/	i	/	/	i	i
COc1cccc(CNC(=O)c2ccccc2NC(=O)C2=C(C)OCCS2)c1	2	i	7	i	i	i
COc1cc(C(=O)Nc2scc(-c3ccc(Br)cc3)c2C(=O)O)cc(OC)c1OC	4	100*	8	i	i	i
O=C(c1cccc(S(=O)(=O)N2CCN(c3ccccc3)CC2)c1)N1CCCC(C(F)(F)F)C1 (centres undefined)	10	25*	-4	i	i	i
CCOC(=O)N1CCN(C(=O)CNC(=O)c2ccc(Cl)cc2)CC1	-10	i	-7	i	i	i
COc1ccc(CCC(=O)NCC2CCCCC2)cc1OC	8	i	-8	i	i	i
CC(C)C(c1nnnn1Cc1ccccc1)N(Cc1ccco1)Cc1cccs1 (centres undefined)	-2	i	-1	-14*	i	i
CC(C)Cc1ccc(CN2CCCC(NC(=O)c3cnc4ccccn4c3=O)C2)cc1 (centres undefined)	-6	25*	2	i	i	i
